Results: PubChem BioAssay (EPA / NIEHS)
Activity calls are given as the source filed them. Rule for the calls: active = hit-call score of the fitted dose curve at least 0.9, where 1 is the maximum; inactive = score below 0.9.

Read-out: Potassium channel subfamily K member 1 (KCNK1), KCNK1 (gene 3775)
Assay: LTEA_HepaRG_KCNK1: Life Technologies and Expression Analysis (LTEA) Assay for Potassium channel subfamily K member 1 (KCNK1) using HepaRG (AID 2283511)
Conditions: mRNA level, 48 h; actives raise or lower the signal
Description: LTEA_HepaRG is a cell based, multiplexed-readout assay that uses HepaRG, a human liver cell line, with measurements taken at 48 hours after chemical dosing on a 96-well plate.LTEA_HepaRG_KCNK1 is one of 102 assay component(s) measured in the LTEA HepaRG cell culture assay. It is a marker of Hyperplasia.Data from the assay component LTEA_HepaRG_KCNK1 was analyzed into 1 endpoint. This assay endpoint, LTEA_HepaRG_KCNK1, was analyzed with bidirectional fitting relative to DMSO as the negative control and baseline of activity. Using a type of inducible reporter, measures of mRNA induction for gain or loss-of-signal activity can be used to understand regulation of transcription factor activity. To generalize the intended target to other relatable targets, this assay endpoint is annotated to the ion channel intended target family, where the subfamily is potassium channel.
A total of 1060 chemcials from the ToxCast library were tested in eight-point concentration-response experiments. Cell culture and cytotoxicity assays were conducted at Thermo Fisher Scientific's Custom Services facility (Madison, WI). A single lot of human HepaRG cells (Thermo Fisher Scientific, Frederick, MD) was used for the cell culture experiments. 96-well format collagen type I coated plates of human HepaRG cells were prepared using established methods. Briefly, cryopreserved HepaRG cells were thawed, plated at a density of approximately 100,000 cells/well in HepaRG Thaw, Plate, and General Purpose media (HPRG770, Thermo Fisher Scientific), and incubated for 48 hours. 0.5% DMSO was selected as vehicle control to balance the requisite need of DMSO in HepaRG cultures to maintain differentiation (for example, baseline metabolism, proportions of hepatocytes vs. cholangiocytes), while enabling further hepatic receptor pathway activation (for example, PXR and CAR) in response to chemical exposure. 48 hours after plating, the culture medium was replaced with HepaRG Serum-Free Incudtion Media. Cells were exposed to each test chemical in duplicate and maintained in CO2 incubators for another 48 hours. Chemical plates were thawed to room temperature and 200x concentrations of treatment groups were prepared. 8-point conentration-reponse curves were made with the highest exposure at 100 uM, followed by half-log dilutions, all in 0.5% DMSO. Each test plate contained variouse controls, induction positive controls (1mM phenobarbital), cytotoxicity positive controls ([…] aflatoxin B1), vehicle controls (0.5% DMSO), and total lysis controls (0.5% DMSO). Cell morphology images were taken using an Essen IncuCyte FLR automated microscope, with six 96-well plates imaged in about 24 minutes. Images were captured and exported and JPEG files. Spent culture media was transfered to black-well plates for the LDH assay, and remaining media was sorted at -80 C for later use. Cells were treated with RLT buffer and frozen until shipped for gene expression analysis. Total RNA was isolated from the cell suspension in 75 uL of Buffer RLT (Qiagen, Germantown, MD 20874) by Quintiles/Expression Analysis (Durham, NC) using a custom isolation procedure. Total RNA from each plate well was transferred to a preamplification plate. Fluidigm's 96.96 Dynamic ArrayTM (Fluidigm, Amsterdam, the Netherlands) technology was used for gene expression analyses by quantitative reverse transcription polymerase chain reaction (qRT-PCR, performed by Quintiles/Expression Analysis, Durham, NC)89. Standard TaqManTM Assays (Applied Biosystems/ThermoFisher Scientific, Foster City, CA) were used to assess the expression of 93 genes selected based on their selectivity and sensitivity to important hepatic receptors known to be modulated by environmental chemicals; importance in human hepatocyte functionality; and hepatotoxicity. […]

Row | SMILES | outcome | AC50
1 | CCC(C)Nc1c([N+](=O)[O-])cc(C(C)(C)C)cc1[N+](=O)[O-] (stereo not given) | inactive | –
2 | CCOC1Oc2ccc(OS(C)(=O)=O)cc2C1(C)C (stereo not given) | inactive | –
3 | CC(C)(C)C(O)/C(=C\c1ccc(Cl)cc1Cl)n1cncn1 (stereo not given) | – | 71.6 µM (active)
4 | COP(=O)(OC)OC=C(Cl)Cl | inactive | –
5 | CN1CSC(=S)N(C)C1 | inactive | –
6 | O=C(O)CCCOc1ccc(Cl)cc1Cl | inactive | –
7 | CC1(c2ccc(Oc3ccccc3)cc2)OC(=O)N(Nc2ccccc2)C1=O (stereo not given) | – | 26.3 µM (active)
8 | O=C1c2ccccc2C(=O)N1SC(Cl)(Cl)Cl | inactive | –
9 | O=C(Nc1ccccc1)Nc1cnns1 | inactive | –
10 | CC(C)N(C(=O)COc1nnc(C(F)(F)F)s1)c1ccc(F)cc1 | inactive | –
11 | CC1(C)C(C=C(Cl)Cl)C1C(=O)OC(C#N)c1ccc(F)c(Oc2ccccc2)c1 (stereo not given) | inactive | –
12 | OCCOc1ccccc1 | inactive | –
13 | C#CCN1C(=O)COc2cc(F)c(N3C(=O)C4=C(CCCC4)C3=O)cc21 | inactive | –
14 | O=S1OCC2C(CO1)C1(Cl)C(Cl)=C(Cl)C2(Cl)C1(Cl)Cl (stereo not given) | inactive | –
15 | O=C(O)COc1ccc(Cl)cc1Cl | inactive | –
16 | Cc1[nH]c(=O)n(C(C)(C)C)c(=O)c1Cl | inactive | –
17 | CC(C)(C)C(O)C(Oc1ccc(Cl)cc1)n1cncn1 (stereo not given) | inactive | –
18 | COP(=S)(OC)Oc1ccc(SC)c(C)c1 | inactive | –
19 | O=C(NC(=O)c1c(F)cccc1F)Nc1ccc(OC(F)(F)C(F)OC(F)(F)F)c(Cl)c1 (stereo not given) | inactive | –
20 | CCC(C)(NC(=O)c1cc(Cl)c(C)c(Cl)c1)C(=O)CCl (stereo not given) | – | 50.2 µM (active)

Row | SMILES | outcome | AC50
21 | N#CN | inactive | –
22 | Oc1ccc(Cl)cc1Cc1ccccc1 | inactive | –
23 | CCCN(CCC)c1c([N+](=O)[O-])cc(C(F)(F)F)cc1[N+](=O)[O-] | inactive | –
24 | C[C@H]1[C@H](c2ccc(Cl)cc2)SC(=O)N1C(=O)NC1CCCCC1 | inactive | –
25 | CCN(CC)C(=O)SCc1ccc(Cl)cc1 | inactive | –
26 | CC[C@H](C)[C@H]1O[C@]2(C=C[C@@H]1C)C[C@@H]1C[C@@H](C/C=C(\C)[C@@H](O[C@H]3C[C@H](OC)[C@@H](O[C@H]4C[C@H](OC)[C@@H](O)[C@H](C)O4)[C@H](C)O3)[C@@H](C)/C=C/C=C3\CO[C@@H]4[C@H](O)C(C)=C[C@@H](C(=O)O1)[C@]34O)O2 (tested in a mixture with another compound) | – | 16.8 µM (active)
27 | CCC(C)(C)C(=O)OC1=C(c2ccc(Cl)cc2Cl)C(=O)OC12CCCCC2 | inactive | –
28 | CCCN(CCOc1c(Cl)cc(Cl)cc1Cl)C(=O)n1ccnc1 | – | 62 µM (active)
29 | Oc1cc(Cl)ccc1Oc1ccc(Cl)cc1Cl | inactive | –
30 | CCOCN(C(=O)CCl)c1c(C)cccc1CC | inactive | –
31 | N#Cc1c(Cl)c(Cl)c(Cl)c(C#N)c1Cl | inactive | –
32 | CC(C)OC(=O)Nc1cccc(Cl)c1 | inactive | –
33 | ClC1C(Cl)C(Cl)C(Cl)C(Cl)C1Cl (stereo not given) | inactive | –
34 | COP(=S)(OC)Oc1ccc([N+](=O)[O-])cc1 | inactive | –
35 | O=[N+]([O-])/N=C1\NCCN1Cc1ccc(Cl)nc1 | inactive | –
36 | CNC(=O)/C=C(\C)OP(=O)(OC)OC | inactive | –
37 | Clc1ccccc1-c1nnc(-c2ccccc2Cl)nn1 | inactive | –
38 | CNC(=O)Oc1cccc(N=CN(C)C)c1 | inactive | –
39 | O=S(=O)(O)C(F)(F)C(F)(F)C(F)(F)C(F)(F)C(F)(F)C(F)(F)C(F)(F)C(F)(F)F | inactive | –
40 | O=[N+]([O-])c1c(Cl)c(Cl)c(Cl)c(Cl)c1Cl | inactive | –
